# Source: the supplement of paper PMC10338343
# ± gives the standard deviation. The full ranking holds about 8,200 sequences; the median of “pre-steady-state target cleavage rate” is about 0.024, and the highest 2% start at about 1.3. Many of the other results were omitted from the sample, so the highest values are more common in it than they were.
# Tested on: MIWI (PIWIL1) piRISC loaded with L1MC piRNA (30 nt)
# Test: pre-steady-state target cleavage rate (min^-1); MIWI and MILI are mouse PIWI proteins and EfPiwi is from a freshwater sponge; tags in brackets are library labels; higher = faster piRNA-guided slicing of the target
# Conditions: guide: L1MC piRNA 5'p-UAACUAAAUACUAUGCAAGCUGUAGGUCCU
# Procedure: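 Cleave-'n-Seq: a library of target RNAs (target site embedded in constant flanks, ACAGCATTCCGCGTTAGTGATATCCG... 5' flank; DNA-blocked outside the site) at 0.1 nM was incubated with 1 nM active mouse MILI or MIWI piRISC (synthetic 5'-monophosphorylated piRNA guide) with or without 500 nM mouse GTSF1 at 33 °C for 1 min to 16 h. Uncleaved targets were sequenced and normalised to non-target controls, and the pooled three trials were fitted to a burst-and-steady-state model to give the pre-steady-state cleavage rate (min^-1; k3 is constrained to at most 1e-4). Sequence is the target site only; target names encode pairing extent (gX:gY) and contiguous / 1-mismatch / 2-mismatch / bulge geometry. Fits with R² ≤ 0 are excluded.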
# [1] = auxiliary factor: 500 nM mouse GTSF1
# [2] = auxiliary factor: none (no GTSF1)
Sequence,pre-steady-state target cleavage rate [1],pre-steady-state target cleavage rate [2]
UCCUGGAACAGCUUGCAUAGUAUCUAGUUA,0.508 ± 0.045,0.0563 ± 0.011
UCCACGUACAGCUUGCAUAGUAUUUAGUAA,0.521 ± 0.032,0.0319 ± 0.0057
AGGACCUUCAGCUUGCAUAGUAUUUAGUUA,1.32 ± 0.056,0.0842 ± 0.013
UCCUGGAACAGCUUGCAUAGUAUUUAGUUA [g2:g23:cont:t1A],1.18 ± 0.034,0.0833 ± 0.014
AGGACAUACAGCUUGCAUAGUAUUUAGUUA,1.32 ± 0.055,0.0818 ± 0.012
UCCUUCUACAGCUUGCAUAGUAUUUAGUUA,1.02 ± 0.033,0.0527 ± 0.0083
UCCUGGAUGUGCUUGCAUAGUAUUUACAUA,0.08 ± 0.017,0.0058 ± 0.0031
UCCUGGAUCAGCUUGCAUAGUAUUUAGUUU [g2:g22:cont:t1U],1.54 ± 0.089,0.0667 ± 0.016
UCGACCUACAGCUUGCGAUAGUAUUUAGUUA,0.0797 ± 0.02,
UGGACCUACAGCUUGCAUAGUAUUUAGUCA,0.934 ± 0.05,0.0559 ± 0.011
UCCUGCUACAGCUUGCAUACAAUUUAGUAA,0.0165 ± 0.008,
AUGGACCUACAGCUUGCAUAGUAUUUAGUUA,1.34 ± 0.088,0.0872 ± 0.018
UCCUGCUACAGCUUGCAUAGUUAUUACAAA,0.0101 ± 0.0052,
UCCUCCUACAGCUUGCAAAGUAUUUAGUUA,1.14 ± 0.039,0.0317 ± 0.0066
UGGAUCUACAGCUUGCAUAGUAUUUAGUUA,1.57 ± 0.062,0.0958 ± 0.019
UCCUGGAUCAGCUUGCAUAGAAUUUACAAA,0.0559 ± 0.014,
UCCUCGUACAGCUUGCAUAGUUUUUAGUUA,0.478 ± 0.013,0.0475 ± 0.011
UCCUGGUACAGCUUGCAUAGUAUUUAGUUA [g2:g24:cont:t1A],0.82 ± 0.041,0.0692 ± 0.013
UCGACCUACGGCUUGCAUAGUAUUUAGUUA,1.35 ± 0.053,0.069 ± 0.011
AGCACGUACAGCUUGCAUAGUAUUUAGUUA,1.28 ± 0.043,0.064 ± 0.011
UCCACCUACAGCUUGCUUAGUAUUAAGUUA,0.31 ± 0.03,0.00763 ± 0.0016

Sequence,pre-steady-state target cleavage rate [1],pre-steady-state target cleavage rate [2]
UGGACCUACACCUUGCAUAGUAUAUAGUUA,0.523 ± 0.041,0.0327 ± 0.007
UCCUGGAUGAGCUUGCAUAGUAUUAAGUAA,0.197 ± 0.036,0.0178 ± 0.0055
UCGACGUACAGCUUGCAUAGUAUUUAGUAA,1.01 ± 0.062,0.0599 ± 0.011
UCCUCCUACAGCUUGCAUAGUAUAAUGUUA,0.346 ± 0.027,0.0146 ± 0.0024
UGGACCUACAGCUUGCUUAGUAUAUAGUUA,0.842 ± 0.063,0.0175 ± 0.0052
UCGACCUACAGCUUGCAUAGUUAUUUAGUUA,0.0764 ± 0.016,0.00495 ± 0.0031
UCGACCAACAGCUUGCUUAGUAUUUAGUUA,1.47 ± 0.05,0.0416 ± 0.0081
UGGUCCUACAGCUUGCAAAGUAUUUAGUUA,1.13 ± 0.04,0.0413 ± 0.0067
UCGACCUACAGCUUGCAUAGUAGUUUAGUUA,0.574 ± 0.031,0.0134 ± 0.0039
AGGACCUACAGCCUUGCAUAGUAUUUAGUUA,1.23 ± 0.069,0.0878 ± 0.019
UGGAGCUACUGCUUGCAUAGUAUUUAGUUA,1.09 ± 0.055,0.0621 ± 0.0085
UCCUGGAUGUCCUUGCAUAGUAUUUAGUGUA,0.0232 ± 0.0073,0.00487 ± 0.0027
UCCUGGAUGUCCUUGAAUAGUAUUUAGUUA,0.0223 ± 0.0065,0.00268 ± 0.0026
UGGACCUACAGGAAGCAUAGUAUUUAGUUA,0.994 ± 0.094,0.00926 ± 0.0024
UCCUCCUACAGCUUGCAUAGUUUUUAGAUA,0.228 ± 0.036,0.00676 ± 0.0025
UCCACGUACAGCUUGGAUAGUAUUUAGUUA,1.14 ± 0.065,0.0509 ± 0.0081
UCCUGCUACAGCUUGGAUAGUAUUUAGUUA,1.29 ± 0.12,0.0507 ± 0.0096
UCCUGGAUGUCGAACGUUUGUAUAUAGUUA,< 0.0001,
AGGACCUUCAGCUUGCAUUGUAUUUAGUUA,0.966 ± 0.031,0.0424 ± 0.01
UCCUGGAUGUGCUAGCAUAGUAUAUAGUUA,0.0106 ± 0.0042,
UGGACCAACUGCUUGCAUAGUAUUUAGUUA,1.27 ± 0.055,0.0655 ± 0.011

Sequence,pre-steady-state target cleavage rate [1],pre-steady-state target cleavage rate [2]
AGGACCUACAGCAAGCAUAGUAUUUAGUUA,1.2 ± 0.069,0.0105 ± 0.0035
AGGACCUACAGCUUGCAUAGUAUUUAGUUC [g2:g30:cont:t1C],0.664 ± 0.055,0.0568 ± 0.01
UCGGACCUACAGCUUGCAUAGUAUUUAGUUA,1.37 ± 0.097,0.0616 ± 0.01
UCCUGGAACAGCAUGCAUAGUAUUUACUUA,0.446 ± 0.045,0.0279 ± 0.0094
UCCUGGAUCAGCUUGCAUAGUAUAUAGUAA,0.458 ± 0.054,0.0134 ± 0.0052
UGCACCAACAGCUUGCAUAGUAUUUAGUUA,1.23 ± 0.056,0.0613 ± 0.0098
AGGACCUACAGCUUAGCAUAGUAUUUAGUUA,1.37 ± 0.052,0.0387 ± 0.011
UCCUCAUACAGCUUGCAUAGUAUUUAGUUA,1.47 ± 0.054,0.0664 ± 0.01
UGGACCUACAGCUUGCAUAGUAUUUAGUUU [g2:g29:cont:t1U],1.62 ± 0.082,0.0974 ± 0.02
AGGACGUACAGCUUGCAUAGUAUUUAGUUA,1.19 ± 0.048,0.0866 ± 0.014
UCGACGUACAGCUUCCAUAGUAUUUAGUUA,0.0527 ± 0.011,0.00418 ± 0.0013
UGCACCUACAGCAUGCAUAGUAUUUAGUUA,0.998 ± 0.092,0.0271 ± 0.0047
UCCUCGUACAGCUUGGAUAGUAUUUAGUUA,1.22 ± 0.062,0.0636 ± 0.011
UGGACCUACACCUUGCUUAGUAUUUAGUUA,1.1 ± 0.062,0.0262 ± 0.0061
UCCUGGAUGUCCAUGCAUAGUAUUUUGUUA,0.00484 ± 0.0039,
UCGACCUACAGCUUGCAUAGUAUUUUAGUUA,1.21 ± 0.053,0.0302 ± 0.0073
UCCUGGAAGUCCUUGCAUAGUAUUUAGUUA,0.175 ± 0.02,0.0104 ± 0.0031
UCCACCUUCAGCUUGCAUAGUAUUUAGUUA,0.933 ± 0.045,0.0531 ± 0.0087
AGGACCUACAGCUUGCAUAGUAUUAUAGUUA,1.05 ± 0.078,0.0707 ± 0.015
